Experimental findings from PubChem BioAssay AID2284339 (EPA ToxCast) are described below.

Each structure is given as a SMILES string. Where “and” joins values, the source holds several entries; their conditions need not be identical. Equal entries are not always repeated. Calls of active or inactive are those of the source. The calls were made as follows: active = hit-call score of the fitted dose curve at least 0.9, where 1 is the maximum; inactive = score below 0.9.

The test relates to NCBI gene 100038242. Kind of test: CCTE_GLTED_xDIO3: CCTE's Xenopus Iodothyronine Deiodinase Type 3 (xDIO3) Inhibition Assay, Great Lakes Toxicology and Ecology Division (GLTED) Lab. On the procedure: CCTE_GLTED_xDIO3 is a cell-free, single-readout assay designed to test the inhibitory activity of chemicals toward Xenopus (frog) iodothyronine Deiodinase Type 3 (DIO3) enzyme. Enzyme is incubated in presence of test chemical for 3 hours during which uninhibited enzyme liberates free iodide from substrate. Free iodide is measured in a second step using the Sandell-Kolthoff method.CCTE_GLTED_xDIO3 is the assay component measured from the CCTE_GLTED_xDIO assay. It is designed to make measurements of enzyme activity, a form of enzyme reporter, as detected with absorbance signals by spectrophotometry.Data from the assay component CCTE_GLTED_xDIO3 was analyzed at the assay endpoint CCTE_GLTED_xDIO3 in the positive analysis fitting direction relative to DMSO as the negative control and baseline of activity. Using a type of enzyme reporter, loss-of-signal activity can be used to understand deiodinase Type 3 activity. To generalize the intended target to other relatable targets, this assay endpoint is annotated to the 'deiodinase' intended target family, where the subfamily is 'deiodinase Type 3'.
[…]
As a reminder, the AC50 is the concentration at which the activity in the assay is half-maximal. Consider `O=C(O)C(F)(F)C(F)(F)C(F)(F)C(F)(F)C(F)(F)C(F)(F)C(F)(F)C(F)(F)C(F)(F)C(F)(F)F`, for which the AC50 was 27.7 µM (active).
As for `O=C(O)C(F)(F)C(F)(F)C(F)(F)C(F)(F)C(F)(F)C(F)(F)C(F)(F)C(F)(F)C(F)(F)F`, the figure is 147 µM (active); as for `COC(=O)C(F)(F)C(F)(F)OC(F)(C(F)(F)F)C(F)(F)OC(F)=C(F)F` (stereo not given), 7.65 µM (active).
Turning to `C=CC(=O)OCC(F)(F)C(F)F`, the AC50 is 19.8 µM (active).
As for `O=S(=O)(O)C(F)(F)C(F)(F)C(F)(F)C(F)(F)C(F)(F)C(F)(F)C(F)(F)C(F)(F)F`, the figure is 142 µM (active) and 160 µM (active).
